# Measured values published in PubChem BioAssay AID485341 (National Center for Advancing Translational Sciences (NCATS), 2010).
# The campaign covered roughly 330,000 compounds. About 1,700 (0.52%) were called active. Calls come from the whole dose curve; as a rule, active = well fitted inhibition curve with a large enough effect; inconclusive = small, poorly fitted or top-dose-only effect; inactive = no such curve, though single readings can be large or run the other way. The sample as a whole holds a higher share of actives than the screen did.
# Target: Beta-lactamase (Escherichia coli (strain K12)) (UniProt P00811)
# Assay: qHTS Inhibitors of AmpC Beta-Lactamase (assay without detergent); note: nearly all actives have a fitted effect of over 20% in size
# Conditions: AmpC nitrocefin hydrolysis, absorbance 480 nm, 0.0001% Triton; series mostly up to 57.1 µM; activity change, negative = inhibition: at the top concentration
# Method: NIH Molecular Libraries Probe Production Network [MLPCN] NIH Chemical Genomics Center [NCGC] Assay Provider: Professor Brian Shoichet, UCSF Assay Overview: This aggregation profiling approach exploits the sensitivity of aggregate formation to detergent. Inhibition of b-lactamase is measured in the presence and absence of 0.01% Triton X-100. This particular assay had the prescence of 0.01% Triton X-100. See Pubchem assay "Promiscuous and Specific Inhibitors of AmpC Beta-Lactamase (assay without detergent)" for related screen. Compounds that inhibit only in the absence of detergent are considered likely promiscuous aggregators. A screen of 1,030 compounds was performed in Brian Shoichet's lab in 96-well format. AmpC activity was measured by following the absorbance at 480 nm. Nitrocefin is a chromogenic substrate: while nitrocefin is yellow (lmax 390 nm), the product of its hydrolysis is red (lmax 486 nm, 17,000 M-1). AmpC beta lactamase was provided by Shoichet Lab, UCSF.
# Buffer: 20 mM phosphate buffer, pH 7.0 Triton X-100: No Detergent screen: 0.0001%, Detergent screen: 0.01%. Reagents/Controls: Buffer in columns 3 and 4 as negative control (no enzyme). 5.3 nM AmpC in columns 1, 2, 5-48. Titration of UCSF compound 9 control (from 10 mM, then 1:2) pin-transferred to column 2. Column 1 is neutral (100% activity). Assay Steps: Six uL of reagents were dispensed to 1536-well Greiner black clear bottom plates. Compounds and controls (23 nL) were transferred via Kalypsys PinTool. The plates were incubated for 15 min at room temperature, and then 2 uL of 800 uM solution of nitrocefin was added to start the reaction. The plates were immediately transferred to and read every 20 seconds for 4 min on ViewLux (Perkin-Elmer) High-throughput CCD imager using 480 nm absorbance protocol. During dispense, reagent bottles were kept submerged into 4 deg C water bath. Keywords: NIH Roadmap, MLSCN, MLI, MLSMR, qHTS, NCGC, AmpC Beta-Lactamase, Aggregation
# Potency is the fitted concentration of half-maximal effect.
# Chain of Beta-lactamase (Escherichia coli (strain K12)) (P00811 whole entry, looked up): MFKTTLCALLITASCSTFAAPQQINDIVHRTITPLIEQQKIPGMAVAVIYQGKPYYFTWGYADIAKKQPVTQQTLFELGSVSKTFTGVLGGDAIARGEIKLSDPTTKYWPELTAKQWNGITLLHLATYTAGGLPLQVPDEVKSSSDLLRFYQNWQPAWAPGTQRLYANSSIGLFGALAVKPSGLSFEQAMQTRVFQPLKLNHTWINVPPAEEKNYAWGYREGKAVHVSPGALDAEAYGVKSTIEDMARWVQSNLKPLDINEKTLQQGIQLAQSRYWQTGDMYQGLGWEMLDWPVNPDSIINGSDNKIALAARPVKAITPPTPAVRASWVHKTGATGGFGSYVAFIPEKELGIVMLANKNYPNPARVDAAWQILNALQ
SMILES,Potency,"activity change, negative = inhibition"
COc1cccc(NC(=O)COc2cccnc2[N+](=O)[O-])c1,–,-40.6% (inactive)
COc1ccc(CCN2C(=O)N(c3ccc(OC)cc3)C(=O)C2CC(=O)Nc2ccc(OC)cc2)cc1 (stereo unspecified),–,-11.7% (inactive)
COC(=O)c1ccccc1SC1CC(=O)N(c2cccc(C)c2)C1=O (stereo unspecified),7.08 µM (active),–
COc1ccc(/C=C2/SC(=O)N(CCCCCC(=O)Nc3ccccc3C(=O)O)C2=S)cc1,–,-28.7% (inactive)
Cc1ccccc1CN1CCNC(=O)C1CC(=O)NCCC1=CCCCC1 (stereo unspecified),–,99.3% (inactive)
COc1ccc(Cn2c(=S)[nH]c3cc(C(=O)NCCCN4CCOCC4)ccc3c2=O)cc1,–,35.1% (inactive)
C=CCn1c(C2CC(=O)N(c3ccc(C)cc3)C2)nc2ccccc21 (stereo unspecified),–,8.29% (inactive)
COc1ccc(CC2c3cc(OC)c(OC)cc3CC[N+]2(C)CCC(=O)OCCCCCOC(=O)CC[N+]2(C)CCc3cc(OC)c(OC)cc3C2Cc2ccc(OC)c(OC)c2)cc1OC (stereo unspecified),–,145% (inactive)
O=[N+]([O-])c1cc(Cl)cc(/C=N/NC(=S)Nc2cc(S(=O)(=O)N3CCOCC3)ccc2Cl)c1O,–,-46.8% (inactive)
O=C(CN1C(=O)/C(=C/c2ccccc2F)Sc2ccccc21)NCc1cccnc1,–,131% (inactive)
CN(C)/C=C(/C(=O)c1ccccc1)S(=O)(=O)c1ccc(Cl)cc1,–,-33.1% (inactive)
Nn1c(Cc2cccc3ccccc23)nnc1SCC(=O)N1CC(=O)Nc2ccccc21,–,13.7% (inactive)
CCc1ccc(Oc2nc([N+](=O)[O-])nn2C)cc1,–,-10.1% (inactive)
CCN(CC)C(=O)C1CCC(C)(C(=O)O)C1(C)C (stereo unspecified),–,-16.7% (inactive)
COc1ccccc1CNC(=O)COC(=O)CNS(=O)(=O)c1ccc(NC(C)=O)cc1,–,-14.1% (inactive)
COc1ccc(NS(=O)(=O)c2cc(NC(=O)CC(=O)c3ccc([N+](=O)[O-])cc3)ccc2C)cc1,15.8 µM (active),–
COc1ccccc1C1SCCN1C(=O)c1ccc([N+](=O)[O-])cc1 (stereo unspecified),–,-44.7% (inactive)
C=CCNC(=O)COc1coc(CN2CCN(Cc3ccccc3)CC2)cc1=O,–,48.1% (inactive)
O=C1/C(=C\c2ccccc2Cl)SC(=S)N1CCC(=O)N1CCCc2ccccc21,–,-9.24% (inactive)
CN(CC(=O)NCC(c1ccccc1)N1CCCC1)S(=O)(=O)c1ccc(Cl)cc1 (stereo unspecified),–,96.8% (inactive)
CCc1ccc(NC(=O)COC(=O)c2cccs2)cc1,–,-24.7% (inactive)
Cc1cc2ccccc2n1CCC(=O)O,–,4.27% (inactive)
O=C(CC(NS(=O)(=O)c1ccc(Cl)cc1)c1ccco1)NC1CCCC1 (stereo unspecified),–,-46.4% (inactive)
COC(=O)C(C)NC(=O)COc1ccc2ccccc2c1 (stereo unspecified),–,-18.4% (inactive)
O=C(CCCN1C(=O)/C(=C\c2ccccc2)SC1=S)Nc1ccccc1O,11.2 µM (active),–
COc1ccc2[nH]c(C)c(CCN(Cc3cccs3)C(=S)Nc3ccccc3OC)c2c1,0.501 µM (active),–

SMILES,Potency,"activity change, negative = inhibition"
O=C(CN1C(=O)/C(=C\c2ccccc2F)SC1=S)Nc1nc2ccccc2s1,–,-33.9% (inactive)
O=C(O)CCCN1C(=O)C2C3c4ccccc4C(c4ccccc43)[C@@H]2C1=O (stereo partly specified),–,-5.32% (inactive)
Nc1cc(C(F)(F)F)ccc1N1CCOCC1,–,-6.49% (inactive)
Cc1c(NC(=O)CN2C(=O)C(=O)N(Cc3ccccc3)C2=O)c(=O)n(-c2ccccc2)n1C,–,-15.6% (inactive)
CC1CN(Cc2nc3c(c(=O)n(C)c(=O)n3C)n2Cc2cccc(Cl)c2)CC(C)O1 (stereo unspecified),44.7 µM (active),–
CC(C)N(c1ccccc1)c1ncnc(NCCC(=O)O)c1[N+](=O)[O-],0.316 µM (active),–
O=C(CCCN1C(=O)/C(=C/c2cccs2)SC1=S)Nc1ccc(O)cc1,–,-43.8% (inactive)
O=S(=O)(c1cccc2nonc12)N1CCN(c2cccc(Cl)c2)CC1,–,-29.9% (inactive)
O=C(CCCN1C(=O)/C(=C\c2ccco2)SC1=S)Nc1cccc2ccccc12,11.2 µM (active),–
COc1cc(CO)ccc1OCC(=O)Nc1cccc2ccccc12,14.1 µM (active),–
CSc1ccccc1NC(=O)c1cc(C2CC2)on1,–,-8.82% (inactive)
COc1ccccc1C(=O)Nc1ccc(OCc2nnc3c4ccccc4c(C)nn23)cc1,–,208% (inactive)
CN1CCN(Cc2nc3c(c(=O)n(C)c(=O)n3C)n2Cc2cccc3ccccc23)CC1,–,19.2% (inactive)
O=C(NC1CCCCC1)c1cc(C2CC2)on1,–,-16.9% (inactive)
OCCNCCOc1ccc(Cl)c(Cl)c1,–,-15.5% (inactive)
CCCCn1c(=S)[nH]c2ccccc2c1=O,–,-26.7% (inactive)
O=C(CC1CCCCC1)NCc1ccco1,–,-0.34% (inactive)
COc1ccc(OCCCC(=O)Nc2cccc(S(=O)(=O)N3CCCCCC3)c2)cc1,–,-8.29% (inactive)
Cc1cccc(N2C(=O)CC(SC(N)=Nc3ccccc3)C2=O)c1 (stereo unspecified),–,-10.7% (inactive)
CC(OC(=O)CCCOc1ccccc1)C(=O)Nc1ccc(Cl)cn1 (stereo unspecified),–,-29.5% (inactive)
COc1cccc(OC)c1C(=O)Nc1c(C(=O)N2CCN(c3ccccn3)CC2)oc2ccccc12,–,100% (inactive)
CN(C)/C=C(/C(=O)c1ccc(Cl)cc1)S(=O)(=O)c1ccccc1,–,-15.6% (inactive)
COc1ccccc1NC(=O)COc1ccc(C(=O)OCC(=O)N(C(C)C)C(C)C)cc1OC,–,108% (inactive)
CCc1ccccc1NC(=O)CSc1nnc([C@@H](NC(=O)OC(C)(C)C)C(C)CC)o1 (stereo partly specified),–,-2.18% (inactive)
C=CCNC(=O)c1sc(SC)cc1-c1ccc(Cl)cc1,1 µM (active),–
O=c1c2ccccc2[nH]c(=S)n1CCN1CCC(=C(c2ccc(F)cc2)c2ccc(F)cc2)CC1,3.16 µM (active),–

SMILES,Potency,"activity change, negative = inhibition"
O=C(CN1C(=O)/C(=C\c2ccc(C(F)(F)F)cc2)Sc2ccccc21)NCc1ccco1,10 µM (active),–
Cc1ccccc1Nc1nnc(SCC(=O)c2cc3ccccc3o2)s1,–,-49.2% (inactive)
O=C(COC(=O)c1ccc(NS(=O)(=O)c2cccs2)cc1O)Nc1ccc(F)cc1,14.1 µM (active),–
O=C1CC(=O)N(Cc2ccccc2)C(=O)N1CCCCCCN1C(=O)CC(=O)N(Cc2ccccc2)C1=O,7.08 µM (active),–
CC(=O)c1ccccc1NC(=O)CC1(CC(=O)O)CCCCC1,–,-18.6% (inactive)
COc1ccccc1NC(=O)[C@H](COCc1ccccc1)NC(=O)OC(C)(C)C,–,0.197% (inactive)
CCOC(=O)N1CCN(C(=O)CSc2nc(C)nc3c2c(=O)n(C)c(=O)n3C)CC1,–,-9.25% (inactive)
Cc1cc2ccccc2n1CCNC(=O)COc1ccc2ccccc2c1,10 µM (active),–
CC(C)c1ccc(N(C(=O)c2ccco2)C(C(=O)NC2CCCC2)c2cccnc2)cc1 (stereo unspecified),–,30.8% (inactive)
CCOc1ccc(-n2cnc3c(=O)[nH]c(N)nc32)cc1,–,-18.8% (inactive)
Cc1cccc(N2C(=O)SC(SC(=Nc3ccccc3)Nc3ccccc3)C2=O)c1 (stereo unspecified),–,-30.1% (inactive)
O=C(N/N=C/c1cc(Cl)cc([N+](=O)[O-])c1O)C(O)(c1ccccc1)c1ccccc1,10 µM (active),–
COc1cccc(NC(=O)CCc2nnc3ccc(N4CCC(C)CC4)nn23)c1,–,125% (inactive)
CN(C)/C=C(/C(=O)c1ccc(F)cc1)S(=O)(=O)c1ccc(F)cc1,12.6 µM (active),–
CC(C)c1ccc(Nc2nnc(SCC(=O)c3nnc(-c4ccccc4)o3)s2)cc1,25.1 µM (active),–
Cc1ccc(C(C)NC(=O)Cn2nc(C)c([N+](=O)[O-])c2C)cc1 (stereo unspecified),–,-16.3% (inactive)
COc1cc(Cl)c(S(=O)(=O)N2CCN(Cc3ccc4c(c3)OCO4)CC2)cc1Cl,–,3.51% (inactive)
CCN=C1S/C(=C\c2cc(Br)ccc2OCC(=O)OCC)C(=O)N1CC,–,3.25% (inactive)
Cc1ccc2c(c1)c1ncnc(N3CCc4ccccc4C3)c1n2C,–,1.78% (inactive)
COc1cccc(NC(=S)N(CCc2c(C)[nH]c3ccccc23)Cc2ccco2)c1,–,-26.2% (inactive)
Cc1ccc(NC(=O)CCNC(=O)c2ccc([N+](=O)[O-])cc2)cc1S(=O)(=O)N1CCOCC1,–,-16.7% (inactive)
CC(=O)N/C(=C/c1ccc(OC(F)F)cc1)C(=O)O,–,-19.8% (inactive)
Cn1c(=O)c2c(SCC(=O)N3CCOCC3)nc(C3CC3)nc2n(C)c1=O,10 µM (active),–
C[C@@H](NC(=O)OC(C)(C)C)c1nnc(S(=O)(=O)Cc2ccccc2)o1,10 µM (active),–
Cc1nn(Cc2ccc(Cl)c(Cl)c2)c(C)c1NC(=O)c1cc(C2CC2)on1,10 µM (active),–
COc1ccc(S(=O)(=O)NC(CC(=O)NCc2ccccc2OC)c2ccco2)cc1 (stereo unspecified),0.316 µM (active),–

SMILES,Potency,"activity change, negative = inhibition"
CCN1CCN(CC(=O)c2cc(OC)c(OC)c(OC)c2)CC1,–,-9.84% (inactive)
CCC(c1nnc(SCC(=O)NNC(=O)c2ccccc2)n1Cc1ccccc1)N(C)C (stereo unspecified),–,1.21% (inactive)
C=CCn1c(SCCOc2ccc(OC)cc2)nnc1C(NC(=O)c1ccc(OC)cc1)C(C)C (stereo unspecified),–,3.24% (inactive)
CCCc1nc(SCC(=O)N2CCCC2)c2c(=O)n(C)c(=O)n(C)c2n1,–,49.1% (inactive)
COc1cc(NC(=S)NNC(=O)CC(C)C)c(OC)cc1Cl,–,-27% (inactive)
CSc1sc(C(=O)NNC(=O)c2ccc(Cl)cc2)c2c1C=CCC2,–,-47% (inactive)
CC(C)N(C(=O)CSc1nnc(NC2CC2)s1)c1ccccc1,–,-17.1% (inactive)
CCOP(=O)(OCC)C(Nc1ccc([N+](=O)[O-])cc1)c1ccc(Cl)cc1 (stereo unspecified),–,83.3% (inactive)
CN(C)/N=C/c1cc(Cl)cc([N+](=O)[O-])c1O,–,-14.3% (inactive)
Cc1[nH]c2ccccc2c1CCN(Cc1cccs1)C(=S)NC(C)(C)C,–,-0.689% (inactive)
COC(=O)c1cc(C(=O)OC)cc(N2C(=O)CC(N3CCN(c4ccccc4)CC3)C2=O)c1 (stereo unspecified),–,11.2% (inactive)
COc1ccc(C2N3CC(C)(C)CN23)cc1 (stereo unspecified),–,-13.2% (inactive)
O=C(COC(=O)c1ccc(O)cc1O)NNC(=O)c1cccs1,–,-14.2% (inactive)
Cn1c(Cc2csc(N)n2)nnc1SC/C=C/c1ccccc1,–,-22.6% (inactive)
COc1ccc(N(CC(=O)Nc2cccc3ccccc23)S(C)(=O)=O)c(OC)c1,–,33.5% (inactive)
COc1ccc(C(=O)CC(=O)C(=O)Nc2cc([N+](=O)[O-])ccc2OC)cc1,–,-18.2% (inactive)
CCOC(=O)N1CCN(Cc2nc3c(c(=O)n(C)c(=O)n3C)n2Cc2ccccc2)CC1,–,-89.9% (inactive)
COc1ccc(C(C#N)Nc2ccccc2C)cc1 (stereo unspecified),–,12.4% (inactive)
C=CCNC(=O)c1csc(-c2ccccc2)n1,–,-25.3% (inactive)
COc1cccc(-c2coc3cc4oc(=O)c(CC(=O)O)c(C)c4cc23)c1,–,-22.6% (inactive)
Cc1cc(C)n(-c2ccc3nncn3n2)n1,–,-5.01% (inactive)
S=C(NCCC1=CCCCC1)Nc1ccccc1,–,-29.9% (inactive)
Cc1ccc(OCC(=O)NC(C)c2ccccc2)c([N+](=O)[O-])n1 (stereo unspecified),–,7.38% (inactive)
